# Only some compounds are listed: those with a hit (about 19% of all), similar ones and a draw of the others.
# Lassa entry inh – Lassa virus entry inhibition | Lassa virus pseudotype entry inhibition, cell reporter | Potency, µM (top dose mostly 37.9 µM), for inactives: at the highest dose activity change, negative = inhibition, hits mostly inhibitors | 300,000 compounds, 1.2% hits; calls by dose curve; tested in HEK293 cells; note: potency is the fitted concentration of half-maximal effect; % is set by controls: 0 for no effect and ±100 for the full control effect; nearly all actives have a fitted effect of over 50% in size
# Pf growth 48h – inhibits P. falciparum growth in the first generation, 48 h | 310,000 compounds, 5.9% hits | Potency, µM (series often up to 28.7 µM), without a hit: at the highest dose activity change, negative = inhibition, usual class: inhibitors | P. falciparum luciferase growth in erythrocytes, 48 h | AID 504832; note: potency is the fitted concentration of half-maximal effect; % is set by controls: 0 for no effect and ±100 for the full control effect
#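 Compounds are pin-transferred into medium, infected erythrocytes (2% hematocrit, 0.1% parasitemia final) are added, and plates sit one parasite generation at 37 C in 5% CO2. Detection reagent is then added and luminescence measured.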
# Shiga toxin inh – inhibitors of Shiga toxin in Vero cells. Vero cells, Shiga toxin protein synthesis inhibition reporter. inhibition, % at 38.7 µM. 290,000 compounds, 9.2% hits. AID 2315; in the data active = inhibition mostly above about 28%, no sharp cut-off; inactive = mostly below about 43%; note: 0% is about no effect
# MARV entry inh – inhibitors of Marburg virus binding or cell entry. Marburg virus pseudotyped entry inhibition, cell reporter. Potency, µM (titrated, usually from 37.8 µM), for the others: top-dose activity change, negative = inhibition, usual class: inhibitors. 300,000 compounds, 1.8% hits; calls by dose curve; tested in HEK293 cells; note: potency is the fitted concentration of half-maximal effect; % is set by controls: 0 for no effect and ±100 for the full control effect
# Pf growth 96h – P. falciparum growth inhibition at 96 hour, primary screen for plastid delayed-death inhibitors. AID 504834. 320,000 compounds, 6.9% hits. Potency, µM (top dose mostly 28.7 µM), for the others: at the highest dose activity change, negative = inhibition, most hits filed as inhibitors. P. falciparum luciferase reporter growth, 96 h; note: potency is the fitted concentration of half-maximal effect; % is set by controls: 0 for no effect and ±100 for the full control effect
#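 Two-generation exposure (96 h) targets delayed-death phenotype. Reporter parasites carrying integrated firefly luciferase, in red cells at 2% hematocrit and 0.05% parasitemia final, kept at 37 C, 5% CO2; luminescence loss indicates inhibition.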
# Cycloheximide cs – affects cycloheximide protein synthesis inhibition readout, counter-screen | cell reporter, cycloheximide protein synthesis inhibition counterscreen | max response, % | 300,000 compounds, 12% hits | AID 2314; in the data active = max response mostly above about 13%, no sharp cut-off; inactive = mostly below about 14%; note: read at 38.3 µM for the half of the compounds with a filed dose; 0% is about no effect
# The depositor's hits bear a star; ? = inconclusive; nt = no result shown; [ ] = dose if it differs, or a comment. Unless noted, calls come from the whole dose curve; as a rule, active = well fitted inhibition curve with a large enough effect; inconclusive = small, poorly fitted or top-dose-only effect, or another doubt; inactive = no such curve, though single readings can be large or run the other way.
SMILES,Lassa entry inh,Pf growth 48h,Shiga toxin inh,MARV entry inh,Pf growth 96h,Cycloheximide cs
COC(=O)[C@@]1(Cc2ccccc2)[C@H]2c3cc(C(=O)N4CCCC4)n(Cc4ccsc4Br)c3C[C@H]2CN1C(=O)c1ccccc1,?,?,-6,?,3.3µM*,-1
CCCOC(=O)c1ccc(NC(=O)C2C3C=CC(O3)C2C(=O)O)cc1 (stereo not given),5%,54%,50,16%,0%,32*
CCc1ccc(N2CC(C(=O)Nc3ccc4c(c3)OCCO4)CC2=O)cc1 (stereo not given),17%[46.1 µM],55%,82*,-21%[46.1 µM],39%,31*
Cc1c(N(C)CS(=O)(=O)O)c(=O)n(-c2ccccc2)n1C,nt,-6%,nt,nt,19%,nt
Cc1ccc(S(=O)(=O)N2[C@@H](c3ccc(Cl)cc3)C(C(=O)O)=CC[C@H]2c2ccc3c(c2)OCO3)cc1,nt,9.3µM*,nt,nt,8.3µM*,nt
Nc1cc(-c2ccccc2)nn1Cc1ccccc1,?,24%,65,?,?,29
COc1ccc(-n2ncc(C(C)NS(=O)(=O)c3ccc(C)s3)c2C)cc1 (stereo not given),?,7%,14,-29%,8.3µM*,-3
CCOC(=O)c1c(Nc2ccccc2)sc(/C=C2\C=Nc3ccccc32)c1O,0%,nt,-3,?,?,-3
Cc1ccc(S(=O)(=O)CCC(=O)OCC(=O)N(C)c2ccccc2)cc1,-5%,nt,nt,-4%[46.1 µM],nt,nt
C[N+]1(CC(=O)NNc2c3ccccc3nc3ccccc23)CCOCC1,nt,?,34,nt,13%,8
C[C@]12CC[C@@H](O)CC1=CCC1C2CC[C@@]2(C)C1C[C@@H](F)[C@H]2O (stereo not given in full),2%[46.1 µM],nt,nt,1%[46.1 µM],nt,nt
COc1ccc(Cl)cc1C(=O)O/N=C(\N)c1ccccn1,nt,82%,60*,nt,?,41*
CC(=O)Nc1ccc(CCc2nc3ccccc3[nH]2)cc1,2%,45%,14,?,?,3
COc1ccc(C2/C(=C(/O)c3ccc(Br)cc3)C(=O)C(=O)N2C)cc1 (stereo not given),nt,0%,6,nt,0.93µM*,-2
COc1ccc(-c2nnc(SCc3nnc(-c4ccccc4)o3)n2-c2ccccc2)cc1,?,22%,8,-17%,-22%,11
COc1cccc(OCCSc2nnc3sc4ccccc4n23)c1,?,11%,21*,-1%,7%,40*
CCOC(=O)C(CC)n1cnc2c(nnn2-c2ccc(C)cc2)c1=O (stereo not given),5%,15%,31,5%,?,22
CCn1c(/C=C/N(C(C)=O)c2ccccc2)[n+](CCCS(=O)(=O)[O-])c2cc(Cl)c(Cl)cc21,3%[46.1 µM],-1%,-9,6%[46.1 µM],24%,-4
Cc1ccc(C2c3c(oc4cc(C)c(C)cc4c3=O)C(=O)N2CCCN2CCOCC2)cc1 (stereo not given),nt,5.2µM*,-4,-1%,?,-2
Cc1no[n+]([O-])c1COc1ccccc1/C=N/n1nnnc1N,?,-16%,-11,?,?,-3
CC1CCN(C(=O)c2nc[nH]c2C(=O)OCCNC(=O)OC(C)(C)C)CC1,nt,8%,nt,nt,25%,nt
CCCC(=O)Nc1ccc(Oc2ccc(NC(=O)CCC)cc2)cc1,2%,15%,-2,2%,2%,9
COCCCn1c(=N)c(C(=O)NCc2ccco2)cc2c(=O)n3ccccc3nc21,6%[46.1 µM],nt,nt,2.5µM*,nt,nt
CC(=O)c1c(C)nc(Nc2nc(C)c3cc(C)ccc3n2)nc1C,23%[46.1 µM],4%,56*,?,11%,18
COc1ccc(CCC(=O)N2CCN(C(=O)c3ccccc3)CC2)cc1,nt,-1%,-5,nt,-10%,-2
SMILES,Lassa entry inh,Pf growth 48h,Shiga toxin inh,MARV entry inh,Pf growth 96h,Cycloheximide cs
CCCC(C)NC(=O)c1cccc(Oc2ccccc2)c1 (stereo not given),?,5%,60*,?,3%,23*
O=[N+]([O-])c1ccc(N2CCN(S(=O)(=O)c3ccc(Cl)c(Cl)c3)CC2)cc1NCCN1CCOCC1,15%,?,-1,?,6.6µM*,-2
CC(NCCC(Cc1ccccc1)c1ccco1)c1ccccc1 (stereo not given),nt,?,-11,nt,?,-4
Cc1ccc2c(Sc3ccc(Cl)cc3)c(C(=O)N3CCC(C)CC3)[nH]c2c1,-20%[46.1 µM],nt,nt,-1%[46.1 µM],nt,nt
O=C(CCNS(=O)(=O)c1ccc2[nH]c(=O)oc2c1)NCc1ccccc1,nt,7%,-8,nt,12µM*,-9
CN(C)c1ccc(CN(Cc2ccco2)C(=O)COc2ccc(F)cc2)cc1,5.6µM*,nt,nt,?,nt,nt
Oc1c(C(c2ccccc2Cl)N2CCN(Cc3ccccc3)CC2)sc2nc(-c3ccco3)nn12 (stereo not given),1%[46.1 µM],nt,nt,nt,nt,nt
Cc1ccc(NC(=O)C2CCCN(S(=O)(=O)c3c(C)noc3C)C2)cc1F (stereo not given),7%,?,3,1%[46.1 µM],2.3µM*,-3
Cc1ccc(Cl)cc1N1C(=O)CC(Sc2ncccn2)C1=O (stereo not given),nt,-8%,-13,nt,0%,-1
COc1ccc(C(C)=O)cc1CSc1nnc(-c2ccc(Cl)cc2)n1-c1ccccc1,?,?,-25,?,9.3µM*,9
COc1cccc(NC(=O)NC(=O)c2c(C)cc(Cl)nc2Cl)c1,nt,?,-1,nt,16%,-3
COc1ccccc1CC(=O)Nc1ccc([N+](=O)[O-])cc1O,6.3µM*,7%,-3,?,11%,-1
CCCCCCn1c(SCCCC)nc2c1c(=O)[nH]c(=O)n2C,-2%,?,-6,-15%,3.3µM*,-1
CCSc1nnc2c(n1)OC(c1ccc(OC)c(OC)c1)N(C(C)=O)c1ccccc1-2 (stereo not given),-16%[46.1 µM],nt,nt,-1%[46.1 µM],nt,nt
Cc1cccc(N2CCN(Cc3ccc4c(c3)OCO4)CC2)c1C,-3%[46.1 µM],23%,nt,?,-17%,-2
CC(=O)O[C@H]1C[C@@H]2OC3C=C(C)CCC3(C)[C@@]1(C)[C@@]21CO1 (stereo not given in full),nt,nt,nt,0.45µM*,nt,nt
COc1ccc(C(=O)NCC(=O)OCC(=O)N2CCN(S(=O)(=O)c3ccccc3)CC2)cc1,8%,-9%,-7,-28%,30%,-3
COc1ccccc1C(=O)Nc1nnc(SCC(=O)NCc2ccco2)s1,nt,215%,63*,nt,114%,43*
N#Cc1ccccc1NC(=O)COc1ccc2c(c1)OCO2,18%[46.1 µM],121%,93*,13%[46.1 µM],8.3µM*,47*
CC(Oc1ccc(S(=O)(=O)N2CCCC2)cc1[N+](=O)[O-])C(=O)N(C)c1ccccc1 (stereo not given),-20%,?,nt,7%,?,nt
O=C(CN(c1ccc(F)cc1)S(=O)(=O)c1ccc2c(c1)OCCO2)Nc1ccccc1,-9%,nt,30,-4%,?,20*

# Bioassay records (PubChem BioAssay)
